Inconclusive results are not listed. The source made the active and inactive calls. The call rests on the fitted dose curve; in most records, active means well fitted cell-killing curve with a large enough effect; inconclusive means small, poorly fitted or top-dose-only effect, or effect the other way; inactive means flat fitted curve, though single readings scatter.
Columns and labels:
Test in all cases: Primary qHTS to identify gynecologic anti-cancer compounds using libraries of approved drugs and bioactive compounds (AID 1345084); further: nearly all actives have a fitted effect of over 55% in size
[1] = test system: C33A; settings: Gynecologic cancer cell panel viability, ATPlite luminescence, 48 h; series mostly up to 57.5 µM
Summary of the method: (§1)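 Cell viability after 48 h drug treatment, ATPlite luminescence readout; five doses.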

[2] = test system: CASKI; settings: Gynecologic cancer cell panel viability, ATPlite luminescence, 48 h; series mostly up to 57.5 µM
Summary of the method: as §1

[3] = test system: Es-2; settings: Gynecologic cancer cell panel viability, ATPlite luminescence, 48 h; series mostly up to 57.5 µM
Summary of the method: as §1

[4] = test system: HeLa; settings: Gynecologic cancer cell panel viability, ATPlite luminescence, 48 h; series mostly up to 57.5 µM
Summary of the method: as §1

[5] = test system: Hek293T; settings: Gynecologic cancer cell panel viability, ATPlite luminescence, 48 h, control line for the selectivity index; series mostly up to 57.5 µM
Summary of the method: as §1

[6] = test system: JEG-3; settings: Gynecologic cancer cell panel viability, ATPlite luminescence, 48 h; series mostly up to 57.5 µM
Summary of the method: as §1

[7] = test system: OV90; settings: Gynecologic cancer cell panel viability, ATPlite luminescence, 48 h; series mostly up to 57.5 µM
Summary of the method: as §1

[8] = test system: PA-1; settings: Gynecologic cancer cell panel viability, ATPlite luminescence, 48 h; series mostly up to 57.5 µM
Summary of the method: as §1

[9] = test system: SKOV3; settings: Gynecologic cancer cell panel viability, ATPlite luminescence, 48 h; series mostly up to 57.5 µM
Summary of the method: as §1

[10] = test system: Tov-21-G; settings: Gynecologic cancer cell panel viability, ATPlite luminescence, 48 h; series mostly up to 57.5 µM
Summary of the method: as §1

[11] = test system: Tov112D; settings: Gynecologic cancer cell panel viability, ATPlite luminescence, 48 h; series mostly up to 57.5 µM
Summary of the method: as §1
On the % scale 0 is the no-effect control and ±100 the full control effect.

COC(=O)C[C@H]1C(C)(C)[C@H](OC(C)=O)C2CC3=C4CC(=O)O[C@@H](c5ccoc5)[C@]4(C)CCC3[C@@]1(C)C2=O (some centres undefined)
inactive: Potency [1] | Potency [2] | Potency [3] | Potency [4] | Potency [5] | Potency [6] | Potency [7] | Potency [8] | Potency [9] | Potency [10] | Potency [11]

COC(=O)C[C@H]1[C@]2(C)C3=C(C)[C@H](c4ccoc4)C[C@H]3O[C@@H]2[C@H](OC(C)=O)C2[C@](C)(C(=O)OC)C=CC(=O)[C@@]21C (some centres undefined)
inactive: Potency [1] | Potency [2] | Potency [3] | Potency [4] | Potency [5] | Potency [6] | Potency [7] | Potency [8] | Potency [9] | Potency [10] | Potency [11]

C=C1CCC[C@]2(C)CC[C@@H](C(=C)C(=O)O)[C@H](O)[C@@H]12
inactive: Potency [1] | Potency [2] | Potency [3] | Potency [4] | Potency [5] | Potency [6] | Potency [7] | Potency [8] | Potency [9] | Potency [10] | Potency [11]

C[C@@]12CC[C@@H]3[C@@](CC[C@H]4[C@@]3(C)CCC[C@@]4(C)C(=O)O)(CC1=O)C2
inactive: Potency [1] | Potency [2] | Potency [3] | Potency [4] | Potency [5] | Potency [6] | Potency [7] | Potency [8] | Potency [9] | Potency [10] | Potency [11]

C[S+](CC[C@H](N)C(=O)[O-])C[C@H]1O[C@@H](n2cnc3c(N)ncnc32)[C@H](O)[C@@H]1O (some centres undefined)
inactive: Potency [1] | Potency [2] | Potency [3] | Potency [4] | Potency [5] | Potency [6] | Potency [7] | Potency [8] | Potency [9] | Potency [10] | Potency [11]

CC(C)S(=O)(=O)N[C@H]1CCOC[C@@H]1c1ccc(-c2ccc(C#N)s2)cc1
inactive: Potency [1] | Potency [2] | Potency [3] | Potency [4] | Potency [5] | Potency [6] | Potency [7] | Potency [8] | Potency [9] | Potency [10] | Potency [11]

C=C1C(OC2OCC(O)C(O)C2O)CC2C(C)(C)C(O)CCC2(C)C1CC/C(C)=C\CO (centres undefined)
inactive: Potency [1] | Potency [2] | Potency [3] | Potency [4] | Potency [5] | Potency [6] | Potency [7] | Potency [8] | Potency [9] | Potency [10] | Potency [11]

CC1(C)CCC2(C(=O)OC3OCC(O)C(O)C3O)CCC3(C)C(=CCC4C5(C)CC(O)C(OC6OC(COC7OCC(O)C(O)C7O)C(O)C(O)C6O)C(C)(C)C5CCC43C)C2C1 (centres undefined)
inactive: activity change, negative = cytotoxicity [1] 7.41% [at 11.6 µM] | activity change, negative = cytotoxicity [2] 17.9% [at 11.6 µM] | activity change, negative = cytotoxicity [3] 5.97% [at 11.6 µM] | activity change, negative = cytotoxicity [4] 7.08% [at 11.6 µM] | activity change, negative = cytotoxicity [5] -8.87% [at 11.6 µM] | activity change, negative = cytotoxicity [6] 11.8% [at 11.6 µM] | activity change, negative = cytotoxicity [7] 4.98% [at 11.6 µM] | activity change, negative = cytotoxicity [8] 14.1% [at 11.6 µM] | activity change, negative = cytotoxicity [9] 12.7% [at 11.6 µM] | activity change, negative = cytotoxicity [10] 8.15% [at 11.6 µM] | activity change, negative = cytotoxicity [11] 7.12% [at 11.6 µM]

O=C(Nc1ccc(S(=O)(=O)Nc2ccccc2Cl)c(Cl)c1)c1ccccn1
inactive: Potency [1] | Potency [2] | Potency [3] | Potency [4] | Potency [5] | Potency [6] | Potency [7] | Potency [8] | Potency [9] | Potency [10] | Potency [11]

C/C=C/C=C/C(=O)N1CC[C@]23c4ccccc4N[C@H]4N(C)c5cccc6c5[C@@]42CCN([C@H]6C2OC2(C)C)[C@H]13 (some centres undefined)
inactive: Potency [1] | Potency [2] | Potency [3] | Potency [4] | Potency [5] | Potency [6] | Potency [7] | Potency [8] | Potency [9] | Potency [10] | Potency [11]

CC/C=C\C/C=C\C/C=C\CCCCCCCC(=O)OCC(O)COC1OC(CO)C(O)C(O)C1O (centres undefined)
inactive: Potency [1] | Potency [2] | Potency [3] | Potency [4] | Potency [5] | Potency [6] | Potency [7] | Potency [8] | Potency [9] | Potency [10] | Potency [11]

CC12CCC(=O)C=C1C(O)CC1C2C(O)CC2(C)C1CC[C@]2(O)C(=O)CO (some centres undefined)
inactive: activity change, negative = cytotoxicity [1] 4.59% [at 11.6 µM] | activity change, negative = cytotoxicity [2] -0.604% [at 11.6 µM] | activity change, negative = cytotoxicity [3] 1.39% [at 11.6 µM] | activity change, negative = cytotoxicity [4] 6.62% [at 11.6 µM] | activity change, negative = cytotoxicity [5] 5.48% [at 11.6 µM] | activity change, negative = cytotoxicity [6] 6.5% [at 11.6 µM] | activity change, negative = cytotoxicity [7] 9.39% [at 11.6 µM] | activity change, negative = cytotoxicity [8] -1.22% [at 11.6 µM] | activity change, negative = cytotoxicity [9] -0.607% [at 11.6 µM] | activity change, negative = cytotoxicity [10] -3.93% [at 11.6 µM] | activity change, negative = cytotoxicity [11] 12.3% [at 11.6 µM]

OC[C@H]1O[C@@H](OCCc2ccc(O)cc2)[C@H](O[C@@H]2OC[C@](O)(CO)[C@H]2O)[C@@H](O)[C@@H]1O
inactive: Potency [1] | Potency [2] | Potency [3] | Potency [4] | Potency [5] | Potency [6] | Potency [7] | Potency [8] | Potency [9] | Potency [10] | Potency [11]

CC1(C)[C@@H](O)CC[C@]2(C)[C@H]3CC=C4[C@@H]5C[C@](C)(C(=O)O)CC[C@]5(C)CC[C@@]4(C)[C@]3(C)CC[C@@H]12
inactive: Potency [1] | Potency [2] | Potency [3] | Potency [4] | Potency [5] | Potency [6] | Potency [7] | Potency [8] | Potency [9] | Potency [10] | Potency [11]

— PubChem BioAssay (NCATS)
